# According to PubChem BioAssay (EPA / NIEHS):
# Calls of active or inactive are those of the source. Rule for the calls: active = hit-call score of the fitted dose curve at least 0.9, where 1 is the maximum; inactive = score below 0.9.
# Read-out: solute carrier (SLCO1B1), SLCO1B1 (gene 10599)
# Test: LTEA_HepaRG_SLCO1B1: Life Technologies and Expression Analysis (LTEA) Assay for solute carrier (SLCO1B1) using HepaRG (AID 2283530)
# Details: mRNA level, 48 h; actives raise or lower the signal
# Protocol: LTEA_HepaRG is a cell based, multiplexed-readout assay that uses HepaRG, a human liver cell line, with measurements taken at 48 hours after chemical dosing on a 96-well plate.LTEA_HepaRG_SLCO1B1 is one of 102 assay component(s) measured in the LTEA HepaRG cell culture assay. It is a marker of NR mediated transport.Data from the assay component LTEA_HepaRG_SLCO1B1 was analyzed into 1 endpoint. This assay endpoint, LTEA_HepaRG_SLCO1B1, was analyzed with bidirectional fitting relative to DMSO as the negative control and baseline of activity. Using a type of inducible reporter, measures of mRNA induction for gain or loss-of-signal activity can be used to understand regulation of transcription factor activity. To generalize the intended target to other relatable targets, this assay endpoint is annotated to the transporter intended target family, where the subfamily is organic anion transporter.
# A total of 1060 chemcials from the ToxCast library were tested in eight-point concentration-response experiments. Cell culture and cytotoxicity assays were conducted at Thermo Fisher Scientific's Custom Services facility (Madison, WI). A single lot of human HepaRG cells (Thermo Fisher Scientific, Frederick, MD) was used for the cell culture experiments. 96-well format collagen type I coated plates of human HepaRG cells were prepared using established methods. Briefly, cryopreserved HepaRG cells were thawed, plated at a density of approximately 100,000 cells/well in HepaRG Thaw, Plate, and General Purpose media (HPRG770, Thermo Fisher Scientific), and incubated for 48 hours. 0.5% DMSO was selected as vehicle control to balance the requisite need of DMSO in HepaRG cultures to maintain differentiation (for example, baseline metabolism, proportions of hepatocytes vs. cholangiocytes), while enabling further hepatic receptor pathway activation (for example, PXR and CAR) in response to chemical exposure. 48 hours after plating, the culture medium was replaced with HepaRG Serum-Free Incudtion Media. Cells were exposed to each test chemical in duplicate and maintained in CO2 incubators for another 48 hours. Chemical plates were thawed to room temperature and 200x concentrations of treatment groups were prepared. 8-point conentration-reponse curves were made with the highest exposure at 100 uM, followed by half-log dilutions, all in 0.5% DMSO. Each test plate contained variouse controls, induction positive controls (1mM phenobarbital), cytotoxicity positive controls ([…] aflatoxin B1), vehicle controls (0.5% DMSO), and total lysis controls (0.5% DMSO). Cell morphology images were taken using an Essen IncuCyte FLR automated microscope, with six 96-well plates imaged in about 24 minutes. Images were captured and exported and JPEG files. Spent culture media was transfered to black-well plates for the LDH assay, and remaining media was sorted at -80 C for later use. Cells were treated with RLT buffer and frozen until shipped for gene expression analysis. Total RNA was isolated from the cell suspension in 75 uL of Buffer RLT (Qiagen, Germantown, MD 20874) by Quintiles/Expression Analysis (Durham, NC) using a custom isolation procedure. Total RNA from each plate well was transferred to a preamplification plate. Fluidigm's 96.96 Dynamic ArrayTM (Fluidigm, Amsterdam, the Netherlands) technology was used for gene expression analyses by quantitative reverse transcription polymerase chain reaction (qRT-PCR, performed by Quintiles/Expression Analysis, Durham, NC)89. Standard TaqManTM Assays (Applied Biosystems/ThermoFisher Scientific, Foster City, CA) were used to assess the expression of 93 genes selected based on their selectivity and sensitivity to important hepatic receptors known to be modulated by environmental chemicals; importance in human hepatocyte functionality; and hepatotoxicity. […]
Structure (SMILES),outcome,AC50
CN(C)CCOC(c1ccccc1)c1ccccc1,inactive,
CCCCC=O,inactive,
N=C(N)c1ccc(OCCCCCOc2ccc(C(=N)N)cc2)cc1,,3.57 µM (active)
CCCCc1oc2ccccc2c1C(=O)c1cc(I)c(OCCN(CC)CC)c(I)c1,,67.7 µM (active)
O=C(c1ccccc1)c1ccccc1,inactive,
Cc1[nH]nc2c1N=C(c1ccccc1Cl)c1cc([N+](=O)[O-])ccc1N2,,7.93 µM (active)
CC(=O)Nc1ccc(O)cc1,inactive,
O=C1NS(=O)(=O)c2ccccc21,inactive,
CCCCC(CC)C(=O)O (stereo not given),inactive,
CCCCCCCCCCCCCCC,inactive,
CCC(C)c1ccccc1O (stereo not given),inactive,
CS(=O)(=O)c1ccc([C@@H](CC2CCCC2)C(=O)Nc2cnccn2)cc1Cl,,84 µM (active)
OCC(CO)(CBr)CBr,inactive,
O=C(CCCN1CCC(O)(c2ccc(Cl)cc2)CC1)c1ccc(F)cc1,,82.6 µM (active)
CN(Cc1cnc2nc(N)nc(N)c2n1)c1ccc(C(=O)N[C@@H](CCC(=O)O)C(=O)O)cc1,inactive,
